# In ChEMBL document CHEMBL3988442, “University of Dundee, Small-Polar-MMV Screening Library” (2021):
# About 13,000 (27%) of roughly 48,000 compounds showed an effect of 50% or more. The list shows a part of the results.
# Tested on: Wolbachia pipientis
# Experiment: Anti-Wolbachia Cell-Based Screen
# Type: functional
# Design: scale not given: in the data most compounds retested in dose-response had high values
# Conditions: 5 µM
row,SMILES,Percent Effect [%]
1,CCOC(C)C(=O)Nc1cc(S(=O)(=O)NC2CC2)ccc1F (stereo unspecified),0.6608
2,COc1cccc(OCC(=O)N(C)c2cccnc2N(C)C)c1,85.27
3,Cc1cnc(N2CCCC(c3ccccc3)C2)nc1-c1ncnn1C (stereo unspecified),-17.16
4,CCc1nc(C2CCCN2Cc2nc(CCOC)no2)no1 (stereo unspecified),-0.7381
5,O=C(NCCN1CCCCC1)c1nc(-c2ccc3cc[nH]c3c2)no1,1.073
6,CCOc1cccc2c1OCC(C(=O)NS(=O)(=O)c1c(C)noc1C)=C2,100.1
7,Cn1ccnc1CN1CCN(CC(O)c2ccc(F)c(F)c2)CC1 (stereo unspecified),-1.464
8,Cc1cc(OCC(=O)N2CCCC(c3ccn[nH]3)C2)no1 (stereo unspecified),1.786
9,O=S(=O)(Cc1ccc(F)cc1)N1CCN(CC(O)C2CC2)CC1 (stereo unspecified),-13.11
10,O=S(=O)(Nc1cn[nH]c1)c1ccc(F)c(Br)c1,-20.95
11,Cn1cc(CN2CCOC(c3nccnc3-c3cccc(F)c3)C2)cn1 (stereo unspecified),187.6
12,c1cnc2[nH]c(C3CCNCC3)c(CN3CCOCC3)c2c1,102.1
13,Cc1ccc(C(=O)N2CC(C)(C)[C@@](C)(O)C2)cc1N1CCNC1=O,-5.477
14,O=C(O)c1cn(CC2CCCN(c3cnc4ccccc4n3)C2)nn1 (stereo unspecified),0.3718
15,NS(=O)(=O)CCN1CCN(c2cc(F)ccc2F)CC1,-4.797
16,O=c1cc(CN2CCCC2)nc2n1CCCN(CC1CC1)C2,112.4
17,CCC[C@@H]1CN(C(=O)c2cnc3ccccc3c2)C[C@H]1NS(C)(=O)=O,-44.49
18,O=C(c1cscn1)N1CCc2ncnc(-c3ccncc3)c2CC1,110.3
19,O=C1CC(c2cccc(O)c2)c2sc(C(=O)O)c(-c3ccccc3)c2N1 (stereo unspecified),10.05
20,COCCN(CCOC)C(=O)c1cccc(Cn2nc(C)cc2C)c1,-2.572
21,Cc1cccc(C(C(=O)N(C)Cc2ccon2)N(C)C)c1 (stereo unspecified),3.369
22,CCNC(=O)[C@@H]1C[C@@H](N)CN1C(=O)CCc1ccc(C)c(C)c1,-3.444
23,CN(C)c1ncc2c(n1)CCCC2NC(=O)C1CC1 (stereo unspecified),13.73

row,SMILES,Percent Effect [%]
1,COc1cccc2c1OCC(CNC(=O)CCn1cnnn1)C2 (stereo unspecified),-3.423
2,Cc1ccc(NC2CCN(C(=O)C(C)n3cncn3)CC2)nn1 (stereo unspecified),101.5
3,COCC(=O)N1CCCC2(CCN(c3cncnc3)C2=O)C1 (stereo unspecified),-8.381
4,O=C(NCC[S+]([O-])c1ccccc1)NCC(F)(F)F (stereo unspecified),-2.779
5,c1cc2c(cc1-c1noc3c1CN(C1CCSCC1)CC3)OCO2,-0.3794
6,O=c1ccc2c(n1CCN1CCCC1)CCN(c1ncccn1)CC2,103.5
7,CN1CCO[C@@H]2CN(S(=O)(=O)c3cccs3)CC[C@@H]2C1.O=C(O)C(F)(F)F,99.53
8,CN(C)[C@@H]1CCN(c2ncc(F)cn2)[C@H]1Cc1ccncc1.O=C(O)C(F)(F)F.O=C(O)C(F)(F)F,2.593
9,c1cc(-c2noc(CN3CCc4c(ncn4C4CC4)C3)n2)cs1,0.1339
10,COCCN1CCC2(CC1)CC(Nc1ccc(C)nn1)CO2.O=C(O)C(F)(F)F (stereo unspecified),-23.59
11,Cc1nc(C(=O)N2CCC(Cc3cnc4[nH]ccc4c3)C2)co1 (stereo unspecified),-2.794
12,CNC(=O)COC1COC2(CCN(Cc3cccnc3OC)CC2)C1.O=C(O)C(F)(F)F (stereo unspecified),91.78
13,CCCN1CCN(C(=O)CCn2nc(C(F)(F)F)c(Br)c2C)CC1,94.07
14,COc1ccc(C(=O)Nc2c(C)nn(C(C)C)c2C)cc1,14.16
15,O=C1CCCN1CCC1CCCCN1C(=O)c1ccc(SCCO)cc1 (stereo unspecified),10.34
16,Cn1cc(CN(Cc2ccccc2)CC(O)c2cccs2)cn1 (stereo unspecified),-0.3984
17,COc1ccc(C2CCN(C(=O)c3ncccc3OC(C)C)C2)cc1 (stereo unspecified),4.794
18,CCCN(C(=O)CNC1CCc2ncnn2C1)C1=CCCCC1 (stereo unspecified),7.464
19,Cc1nc2cc(F)ccc2cc1C(=O)N1CCN(CC(C)O)CC1 (stereo unspecified),-9.577
20,Cc1ccc(S(=O)(=O)N2CC[C@@H]3C[C@H](NC(=O)c4ccncc4)[C@@H]32)cc1,124.2
21,CC(C)OCCSCc1nnc(-c2cccc(F)c2)o1,-1.35
22,O=C(Nc1nccs1)N(CCO)Cc1ccsc1,-2.808
23,Cc1cc(C(=O)N2C[C@H]3CC[C@@H]2CN(Cc2ccccn2)C3)nc(C)n1,-8.906

row,SMILES,Percent Effect [%]
1,Cc1cc(C(=O)NCC2CCS(=O)(=O)C2)ccc1NC(=O)c1ccco1 (stereo unspecified),105.8
2,Fc1ccc2c(c1)C1(CCNCC1)CC2OCC1CC1 (stereo unspecified),-8.217
3,O=C(NCCc1ccncc1)[C@@H]1CC[C@@H]2[C@@H](CCN2Cc2ccco2)O1.O=C(O)C(F)(F)F.O=C(O)C(F)(F)F,-6.425
4,O=C(C1CC1)N1CCCC(c2nc(O)cc(-c3ccncc3)n2)C1 (stereo unspecified),87.21
5,Cn1c(CO)cnc1SC(C(=O)NC1CC1)c1ccccc1 (stereo unspecified),-13.82
6,Cc1cc(C)n(C2CCCN(C(=O)c3ccn(C)c(=O)c3)C2)n1 (stereo unspecified),-8.273
7,Cc1cc(C(=O)N2CCCC3(COCCN(CCN(C)C)C3)C2)no1.O=C(O)C(F)(F)F.O=C(O)C(F)(F)F (stereo unspecified),-4.031
8,O=C1CCCN1Cc1nnc2n1CCCN(C(=O)c1ccco1)C2,122.9
9,O=C(c1cn(CCN2CCCCC2)nn1)N1CCSCC1,10.37
10,Cc1ccc(Br)c(S(=O)(=O)NCc2cnn(C)c2)c1,-6.157
11,Cn1cccc1C(=O)N1CCc2ccc(=O)n(C)c2CC1,85.33
12,FC(F)Oc1ccc(CNCc2cc(Br)c3c(c2)OCO3)cc1,-6.924
13,Cc1csc(N2CCN(CC(=O)Nc3nncs3)CC2C)n1 (stereo unspecified),1.073
14,Cl.O=C(CN1CCC[C@@H]1C(=O)O)NCCOc1cccc(C(F)(F)F)c1,-3.641
15,CNC(=O)c1[nH]nc2c1CN(c1cc(C3CCCNC3)nc(C)n1)CC2 (stereo unspecified),-2.336
16,CN(C)Cc1ccnc(C2CCCN2Cc2ccc(F)cn2)n1 (stereo unspecified),110.9
17,O=C(O)C(F)(F)F.O=C(c1ccccc1)N1CCCn2c(CN3CCCCC3)nnc2C1,-7.245
18,CCNS(=O)(=O)c1ccc(C)c(C(=O)N(C)Cc2ccccc2C)c1,-10.61
19,Cc1ccc(-c2noc(CNCC3CN(C)CCO3)n2)cc1F (stereo unspecified),8.94
20,COCCNC(=O)c1cc(OC)ccc1Br,8.343
21,Cc1ccc(C(=O)N2CCC3(CCN(Cc4ccccn4)C3=O)C2)cn1 (stereo unspecified),76.19
22,O=C(c1cccnc1N1CCOCC1)N1CCCC1Cn1cccn1 (stereo unspecified),1.919
23,CNS(=O)(=O)c1ccccc1N1CCN(C(C)C(=O)OC)CC1 (stereo unspecified),-10.15

row,SMILES,Percent Effect [%]
1,COc1c(CNCc2ccc(S(C)(=O)=O)cc2)c(C)nn1C,139.8
2,Cc1nc[nH]c1CN1CCN(C(=O)c2cccs2)[C@H]2CS(=O)(=O)C[C@H]21,-2.944
3,CC(=O)N[C@@H]1CN(S(=O)(=O)Cc2ccccc2)C[C@H]1C(C)C,4.897
4,CC(C1CCN(Cc2cccc(OC(F)F)c2)CC1)N1CCOCC1 (stereo unspecified),4.738
5,CCC(CC)C(=O)NS(=O)(=O)CCc1ccccc1,-5.917
6,Cc1ccc(NC(=O)NCCCc2n[nH]c(N)c2C#N)cc1,1.349
7,Cc1nc(-c2cc(C(=O)NCC(C)(C)CO)c3ccccn23)cs1,-18.5
8,CC(=O)N1CCCN(C(=O)NCCc2ccc(Cl)s2)CC1,4.085
9,CCc1ncncc1C(=O)Nc1ccc2ccn(CCN(C)C)c2c1,-10.28
10,Cn1cccc1C(=O)NCc1cnc2n1CCN(CC1CCOCC1)C2.O=C(O)C(F)(F)F,19.82
11,Cc1oncc1C(=O)N1CC[C@H]2[C@@H]1CCC(=O)N2CC1CC1,108
12,CC(c1ccc(-c2cnc(N)nc2)cc1)N1CCOCC1 (stereo unspecified),42.28
13,CS(=O)(=O)CCCNc1cccc(COC2CCCCC2)c1,108.4
14,CC(C)Cc1cc(C(=O)N2CCC(Cc3cnn(C)c3)C2)cc(O)n1 (stereo unspecified),0.7528
15,CC(=O)Nc1cccc(C(=O)N2CCc3c(nc(N(C)C)[nH]c3=O)C2)c1,-4.662
16,Cc1oncc1C(=O)N1CC[C@H]2CO[C@H](CN3CCCC3)[C@H]2C1,2.112
17,CCNC(=O)C1CCCN(C(=O)Nc2ccc3c(c2)CCCN3C)C1 (stereo unspecified),-0.07324
18,CN(C)S(=O)(=O)NCc1cccnc1Oc1ccc(F)cc1F,1.253
19,Cc1cccc(-c2noc(C)c2C(=O)NC2CCCOC2)c1.O=C(O)CC(O)(CC(=O)O)C(=O)O (stereo unspecified),154
20,Cc1ccccc1C(C(=O)N(C)CCc1cnn(C)c1)N(C)C (stereo unspecified),-25.6
21,c1csc(SCC2CN=C(N3CCOCC3)S2)c1 (stereo unspecified),-10.18
22,O=C(CC1CC1)NCc1cn2c(n1)CN(Cc1nccs1)CC2.O=C(O)C(F)(F)F,17.65
